According to the supplement of paper PMC12636033:
± gives the standard deviation of the averaged measurements. In all, about 33,000 sequences were measured (“E-score (rank enrichment, -0.5 to 0.5)”: median about -0.0028, highest 2% from about 0.23 on). The list comes from a sample in which the highest values are over-represented; it also holds similar and randomly drawn sequences.

What follows are sequences tested on 2Sb-muMax20 (muMax20 with two 1,3-bis(methyl)benzene Cys staples, A13C/A17C and Q88C/A92C, C-terminal Lys) (assay: PBM 8-mer E-score (E-score (rank enrichment, -0.5 to 0.5)); higher = stronger preferential binding).
Procedure: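 Protein binding microarray (universal PBM chip covering all 10-mers in fixed probe flanks) with chemically synthesized human Max(13-93) bHLH-LZ analogs (not full-length Max) bearing noncanonical residues (hArg, Tha, Aib, Nle at 65) and aromatic Cys staples. Read-out per 8-mer (and its reverse complement): E-score (rank-based enrichment, -0.5 to 0.5) and Z-score of median probe intensity.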

Sequence | PBM 8-mer E-score
AAATAATC | -0.0306 ± 0.048
ATACAACC | -0.0388 ± 0.043
AAAATGCT | 0.235 ± 0.0065
CCCGCCTC | 0.0922 ± 0.074
CCAGTGGC | -0.0927 ± 0.044
ATTCGGCA | -0.0961 ± 0.057
AGTGGGCC | -0.212 ± 0.019
GAATAGAC | 0.00351 ± 0.056
AGTCTCTG | -0.178 ± 0.037
TATCAACA | 0.0969 ± 0.067
CTGCAATA | 0.0131 ± 0.065
GTTTCTTA | 0.0179 ± 0.046
GAGACCCA | -0.107 ± 0.056
ATAAGGAC | -0.0224 ± 0.047
TCTCCGCA | -0.148 ± 0.043
GATAACCA | 0.25 ± 0.0028
AAAGAGGG | 0.0479 ± 0.037
AAAGCAAG | 0.167 ± 0.024
ATGAACTA | 0.27 ± 0.054
CGATAACG | -0.0616 ± 0.034
ATAATCAT | 0.241 ± 0.044
ATCTGTCC | 0.0828 ± 0.032
CTCGCGAC | 0.107 ± 0.013
CATGCGTA | 0.2542 ± 0.0016

Sequence | PBM 8-mer E-score
CCTCATTC | 0.0874 ± 0.052
CGTCCGAA | -0.121 ± 0.017
GGCCGGCC | -0.285 ± 0.0086
TCGAAAGA | 0.0439 ± 0.024
CGTGGGAC | 0.0245 ± 0.068
TTATTAAA | 0.0933 ± 0.013
ATACGCAA | 0.303 ± 0.0063
GCACGTGC | 0.4793 ± 0.0038
CTACCGAC | -0.0505 ± 0.014
CCCTTGAG | 0.00432 ± 0.0094
ATTATATC | 0.224 ± 0.0096
CACATTAC | 0.235 ± 0.017
GCCTGAGC | -0.218 ± 0.037
TGAATGCA | 0.167 ± 0.015
AGAGAAGG | -0.029 ± 0.046
ACGTGGCA | 0.114 ± 0.049
CATGGGGA | 0.172 ± 0.05
AAATACAT | 0.241 ± 0.058
AATTAGCT | 0.164 ± 0.022
ATCGTAAG | 0.0321 ± 0.021
GAAATTTC | 0.245 ± 0.17
AACGTGAC | 0.128 ± 0.0036
CTAGGGGA | 0.117 ± 0.028
AACTGTGA | -0.0892 ± 0.026

Sequence | PBM 8-mer E-score
ATATTAAG | 0.0865 ± 0.0037
ATGGCCGA | -0.0989 ± 0.12
AATAGTGT | 0.1565 ± 0.001
TCATCAAA | -0.124 ± 0.034
ACCGCGGT | -0.115 ± 0.037
CCACCCTA | 0.189 ± 0.0062
CGTAGCAA | -0.0306 ± 0.0061
ATAACATG | 0.192 ± 0.035
CATCAATA | 0.0338 ± 0.066
ATGCATTA | 0.311 ± 0.01
GACTACTA | 0.123 ± 0.086
GTTATTAA | 0.0581 ± 0.1
CCCCCACG | 0.0751 ± 0.11
CAGTAGGG | 0.111 ± 0.065
ATATTAGG | 0.287 ± 0.008
GCTCATTA | 0.155 ± 0.098
ACTAATAC | 0.188 ± 0.061
AATTGAAC | -0.0329 ± 0.083
ACGTGGAT | 0.207 ± 0.043
CAAGTTTA | 0.151 ± 0.057
ATATTAAA | 0.234 ± 0.046
AATGGCGT | 0.0723 ± 0.025
ATTGGGGG | 0.0136 ± 0.03
GAGGACGA | -0.0985 ± 0.014

Sequence | PBM 8-mer E-score
CTATTACA | 0.14 ± 0.041
ACGAGCAA | 0.00429 ± 0.043
GCAGCCAA | -0.0475 ± 0.046
ATACTACG | 0.0847 ± 0.053
ATATGATG | 0.141 ± 0.0096
CTGGGATA | -0.0992 ± 0.038
AGTGGCTA | -0.0163 ± 0.084
AACAACAC | 0.2764 ± 0.0019
AAGACCTA | 0.0674 ± 0.017
GCATGATA | 0.214 ± 0.029
CTGGTCCC | -0.186 ± 0.015
ACGTGGCC | -0.0906 ± 0.018
CACGAATA | 0.0625 ± 0.022
CTACTAAC | 0.271 ± 0.02
TAAAGCAA | 0.2878 ± 0.0008
CACAGCAC | -0.0272 ± 0.038
GCAATTGC | 0.031 ± 0.021
ATATTAGC | 0.125 ± 0.041
CGTAACAG | 0.177 ± 0.013
GGCCACGA | -0.0901 ± 0.0031
AAATATGT | 0.148 ± 0.031
CGGGGATA | 0.0352 ± 0.012
GATACGCA | 0.115 ± 0.031
AAACACAA | 0.153 ± 0.0061

Sequence | PBM 8-mer E-score
CGGTACCC | -0.133 ± 0.015
ATTTTGTA | 0.271 ± 0.013
ATGAATTC | 0.133 ± 0.015
CACACGTG | 0.338 ± 0.022
ACGTAGGC | -0.161 ± 0.069
CGCTAGCA | -0.253 ± 0.03
AGAAATGC | 0.177 ± 0.015
AATATATG | 0.3 ± 0.004
GAACCTTA | 0.14 ± 0.038
AACCACGA | 0.068 ± 0.082
ACCCATAT | 0.252 ± 0.051
AAGGGGTG | 0.117 ± 0.065
GACCCCAC | 0.0665 ± 0.09
ACCTGATC | -0.0825 ± 0.031
GTATAAGA | 0.212 ± 0.037
AGTATTAA | 0.206 ± 0.061
ACTTAAGC | -0.134 ± 0.061
ATAACATA | 0.2304 ± 0.0015
ATTACCCC | 0.226 ± 0.0063
ATCCCCAC | 0.301 ± 0.04
ATATGGGG | 0.255 ± 0.0087
CCGAGAGG | -0.225 ± 0.049
ACAACCCT | -0.0652 ± 0.072
CCGGTGGA | -0.167 ± 0.015
